Bioassay records (PubChem)
Only a sample is shown.
DUX4 inh = DUX4-mediated transcription inhibition; 37,000 compounds, 0.8% hits; 293T-iDUX4 ZSCAN4-Gaussia luciferase reporter, 24 h; hits give low values; activity change, negative = inhibition, % (concentration not given with the values); AID 1224904;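 active means mean inhibition of at least 10% in the main channel, exceeding the control channel by a set limit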
Each line names hits and unclear results; the compound was inactive in the other large screens.

CO[C@@H]1CN(C)C(=O)c2cc(NC(=O)Cc3ccccc3)ccc2OC[C@@H](C)NC[C@@H]1C	none
O=C(C[C@H]1CC[C@H]2[C@@H](COC[C@H](O)CN2CC2CCCCC2)O1)NCc1ccc(Cl)cc1	none
COc1ccc2c3c([nH]c2c1)[C@@H](CO)N(Cc1ccc(F)cc1)CC31CN(C)C1	none
COc1ccc(S(=O)(=O)N2[C@@H]3CNC[C@H]2C3c2ccc(-c3ccccc3OC)cc2)cc1 (stereo partly drawn)	none
O=C(CN1CCOCC1)N1C[C@@H]2N[C@H](C1)C2c1ccc(/C=C/c2ccccc2)cc1 (stereo partly drawn)	none
C[C@@H]1CN([C@H](C)CO)C(=O)c2c(c3ccccc3n2C)-c2ccccc2CO[C@H]1CN(C)C(=O)Nc1ccccc1C(F)(F)F	none
COc1ccc(NC(=O)N(C)C[C@H]2Oc3c(NC(=O)c4ccncc4)cccc3C(=O)N([C@H](C)CO)C[C@@H]2C)cc1	none
CN(C)C(=O)c1cccc(-c2ccc(C3[C@@H]4CN(C(=O)Nc5ccccc5F)C[C@H]3N4)cc2)c1 (stereo partly drawn)	none
CCC(=O)N1[C@H](CO)[C@@H]2c3ccccc3N(S(=O)(=O)c3ccccc3)C[C@@H]21	none
COc1ccc2c3c([nH]c2c1)[C@H](CO)N(Cc1ccc(Cl)cc1)CC31CCN(C(=O)CN(C)C)CC1	none
O=C(C[C@@H]1CC[C@H]2[C@@H](COC[C@@H](O)CN2C(=O)Nc2ccc(F)cc2)O1)NCCc1ccccc1	none
C[C@H](NC(=O)C[C@@H]1C[C@H]2c3cc(NC(=O)Cc4ccncc4)ccc3O[C@H]2[C@@H](CO)O1)c1ccccc1	none
COCC(=O)N1CC2(CCN(Cc3ccccc3Cl)CC2)c2c([nH]c3cc(OC)ccc23)[C@H]1CO	none
C[C@H]1CN([C@@H](C)CO)C(=O)c2cc(-c3cccc(F)c3)cnc2O[C@H]1CN(C)Cc1ccccn1	none
N#C[C@@H]1[C@H](c2ccccc2)[C@@H](CO)N1C(=O)c1ccc2c(c1)OCO2	none
N#C[C@@H]1[C@@H](c2ccccc2-c2ccccc2F)[C@@H](CO)N1C(=O)Cc1ccccc1	none
